From PubChem BioAssay (NCI) come the findings set out here.

Structures are written as SMILES. Compounds without any hit were thinned out: in the full panel of roughly 83,000, 20% have a hit.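 How to read the values: 0–100, growth inhibition (40 = 60% inhibited); 0, no net growth; -100 to 0, cell death (-40 = 40% of starting cells died; -100 = all dead).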 Unmarked numbers belong to inactive results. Calls of active or inactive are those of the source. Rule for the calls: active = growth percent below 10; inactive = the rest.

Holding throughout (test): NCI-60 one-dose screen, 48 h (100 = growth as untreated, 0 = no growth, -100 = all killed)
What all share (conditions): 10 µM

Experiment [1] concerns T-47D breast.
Experiment [2] relates to BT-549 breast.
In experiment [3] the test system is MDA-MB-435 melanoma.
Experiment [4] relates to SW-620 colon.
Experiment [5] deals with MCF7 breast.
Experiment [6] concerns HCT-116 colon.
Experiment [7] relates to KM12 colon.

In the case of `NC(CSC(c1ccccc1)(c1ccccc1)c1cccc2ccccc12)C(=O)O` (stereo not given), the growth in experiment [1] was 103%; in experiment [2] it was 91.7%; in experiment [3] it was 90.9%; in experiment [4], 97.8%; in experiment [5], 105%; in experiment [6], 85.7%. Also, the growth in experiment [7] is 91.9%.
`CCOC(=O)c1cc(C(=O)c2ccc(Cl)cc2)n2ccc(-c3cc[n+](CC(=O)c4ccc(OC)cc4)cc3)cc12`: the growth in experiment [1] was 83.4%; in experiment [2] it was 82.1%; in experiment [3] it was 75.5%; in experiment [4], -29.5% (active); in experiment [5] it was 1.28% (active); in experiment [6] it was 5.5% (active). The growth in experiment [7] is 64.4%.
Take `O=C1/C=C/[C@@H](O)[C@@H]2C[C@@H](O)C[C@H]2/C=C/CCC[C@H](CCc2ccc(C(F)(F)F)cc2)O1`: the growth was -32.2% (active) in experiment [1]; 4.5% (active) in experiment [2]; 7.3% (active) in experiment [3]; -1.3% (active) in experiment [4]; -17.5% (active) in experiment [5]; -45.8% (active) in experiment [6]. The growth in experiment [7] is -6.74% (active).
In the case of `CN1CCN(CCCn2c(=O)c3sc4ncccc4c3n3nnc(-c4ccccc4)c23)CC1`, the growth in experiment [1] is -75.4% (active); in experiment [2] it was 50.1%; in experiment [3], -75.8% (active); in experiment [4], -65.5% (active); in experiment [5] it was 5.32% (active); in experiment [6], -59.2% (active). Also, in experiment [7], the growth is 16.4%.
In the case of `O=[N+]([O-])c1ccc2ncccc2c1Cl`, the growth in experiment [1] was 68.7%; in experiment [2], 43.6%; in experiment [3], -36.9% (active); in experiment [4] it was 14.5%; in experiment [5], 13.4%; in experiment [6] it was 5.31% (active). Further, the growth in experiment [7] was -7.28% (active).
With `COC1=CC(=O)OC(c2ccc(OC)cc2)C1` (stereo not given), the growth in experiment [1] is 101%; in experiment [2], 105%; in experiment [3] it was 114%; in experiment [4], 102%; in experiment [5], 99.8%; in experiment [6] it was 108%. Moreover, in experiment [7], the growth is 102%.
For `O=C(COc1cccc(/C=C2\CSc3ccccc3C2=O)c1)c1ccc(Cl)cc1`, the growth in experiment [1] is 57.8%; in experiment [2] it was -77.5% (active); in experiment [3], -14.8% (active); in experiment [4], -100% (active); in experiment [5], -89.2% (active); in experiment [6], -57.8% (active). The growth in experiment [7] was -80.3% (active).
With `COc1cc(NC(=O)C2=C(N3CCOCC3)/C(=C/c3ccc(Cl)cc3)CC2)cc(OC)c1OC`, the growth in experiment [1] was 71.1%; in experiment [2] it was 103%; in experiment [3] it was 75.3%; in experiment [4], 100%; in experiment [5], 73.3%; in experiment [6] it was 65.7%. In experiment [7], the growth was 97.3%.
`COc1ccc(-c2cc(-c3cc(OC)ccc3OC)nc(N)c2C#N)cc1`: the growth in experiment [1] is 54.4%; in experiment [2], 24.7%; in experiment [3], 46.8%; in experiment [4], 65.5%; in experiment [5], 38.9%; in experiment [6], 35.1%. Further, the growth in experiment [7] was 71.7%.
Take `CCCCN1C(=O)CC(SC2CC(=O)N(CCCC)C2=O)C1=O` (stereo not given): the growth is 106% in experiment [1]; 104% in experiment [2]; 108% in experiment [3]; 110% in experiment [4]; 102% in experiment [5]; 105% in experiment [6]. Besides, the growth in experiment [7] was 107%.
For `O=C(c1ccccc1)N(C(=O)c1ccccc1)N1CCCC1`, the growth was 99.9% in experiment [1]; 105% in experiment [2]; 116% in experiment [3]; 100% in experiment [4]; 105% in experiment [5]; 106% in experiment [6]. In experiment [7], the growth is 107%.
Consider `COC(=O)CC[C@@H](C)[C@H]1CC[C@H]2[C@@H]3CC[C@@H]4C[C@H](O)CC[C@]4(C)[C@H]3C[C@H](O)[C@]12C`, for which the growth in experiment [1] is 89.2%; in experiment [2] it was 96.4%; in experiment [3] it was 118%; in experiment [4] it was 107%; in experiment [5] it was 84.8%; in experiment [6], 86.7%. The growth in experiment [7] is 102%.
For the compound `COc1ccc2c(c1)C(=O)/C(=C/c1cccc(OCC(=O)c3ccc([N+](=O)[O-])cc3)c1)CO2`, the growth was 50.3% in experiment [1]; -34.5% (active) in experiment [2]; 24.4% in experiment [3]; -89% (active) in experiment [4]; -35.9% (active) in experiment [5]; -74.2% (active) in experiment [6]. The growth in experiment [7] is -87.9% (active).
Regarding `CC1=CC2C(C(O)CC3(C)C2CC(C)C32OCOC23COCO3)C2(C)C/C(=C/O)C(=O)C=C12` (stereo not given), the growth in experiment [1] is 24.3%; in experiment [2], 51.2%; in experiment [3] it was 7.68% (active); in experiment [4] it was 5.28% (active); in experiment [5] it was 5.37% (active); in experiment [6], -70.2% (active). Further, the growth in experiment [7] was 12%.
In the case of `CC[C@@H](C(=O)[C@@H](C)[C@@H](O)[C@H](C)[C@@H]1O[C@@H]([C@@H](CC)C(=O)N(CC)CC)CC[C@@H]1C)C1O[C@]2(C=CC(=O)[C@]3(CC[C@@](C)([C@H]4CC[C@](O)(CC)[C@H](C)O4)O3)O2)[C@H](C)C[C@@H]1C` (stereo not given in full), the growth was 16.2% in experiment [1]; 43.8% in experiment [2]; 30.2% in experiment [3]; 25.3% in experiment [4]; 5.81% (active) in experiment [5]; 5.97% (active) in experiment [6]. The growth in experiment [7] is 40.9%.
